From PubChem BioAssay (NCATS)
Inconclusive results are not listed. Calls of active or inactive are those of the source. Calls follow the shape of the dose curve; as a rule, active = well fitted curve in the direction sought with a large enough effect; inconclusive = small, poorly fitted or top-dose-only effect, or another doubt; inactive = no such curve, though single readings can be large; an effect the other way counts as inactive or inconclusive.

Tests used:
[1] = biological target: Metallo-beta-lactamase type 2 (Klebsiella pneumoniae) (UniProt C7C422); experiment: qHTS to identify inhibitors of the New Delhi Metallo-beta-lactamase (NDM): assay validation screen against the NCATS LOPAC Collection (AID 1794843); details: NDM-1 enzyme, nitrocefin hydrolysis, absorbance 485 nm; series mostly up to 38.4 µM;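 also: nitrocefin turnover by NDM-1 measured as 485 nm absorbance at plateau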
In short: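 Enzyme 2 nM final, 50 mM HEPES pH 7.0, 1 uM ZnSO4, 0.01% Tween20; cpds in DMSO, preincub w/ enzyme; + nitrocefin (50 uM stock); A485 at plateau; no-enzyme column as blank.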

[2] = biological target: Glutathione peroxidase 1 (Homo sapiens) (UniProt P07203); experiment: Primary qHTS Assay for Inhibitors of Recombinant Selenoprotein Glutathione Peroxidase 1 (GPX1) (AID 1845191); details: recombinant GPX1, GR-coupled NADPH fluorescence, 15 min; series mostly up to 48.8 µM; also: nearly all actives have a fitted effect of over 65% in size
In short: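 GR-coupled readout: NADPH consumption tracked by fluorescence, ex 340/em 450 nm, at t=0 and after 15 min at RT. Final mix 10 nM GPX1, 1 mM GSH, 0.5 mM CHP, 0.5 mM NADPH, 100 nM GR, 0.01% BSA, following 30 min enzyme–compound preincubation.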

[3] = biological target: Phospholipid hydroperoxide glutathione peroxidase GPX4 (Homo sapiens) (UniProt P36969); experiment: Primary qHTS Assay for Inhibitors of Recombinant Selenoprotein Glutathione Peroxidase 4 (GPX4) (AID 1845192); details: recombinant GPX4, GR-coupled NADPH fluorescence, 15 min; series mostly up to 50 µM; also: nearly all actives have a fitted effect of over 65% in size
In short: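 Steps: GPX4 plus compound, 30 min RT; add GR/GSH/NADPH master mix; start with cumene hydroperoxide; read 340/450 nm fluorescence at 0 and 15 min. Finals were 200 nM GPX4, 1 mM GSH, 0.5 mM CHP, 0.5 mM NADPH, 100 nM GR.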

[4] = HepG2 viability counterscreen (readout 2: ATP content) against the NCATS DSHEA and TCM libraries (AID 1794840); details: ATP content luminescence; series mostly up to 27.3 µM
In short: (§1)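 Same wells read twice: first fluorescence from cleaved GF-AFC substrate (25 uM final, 30 min, 37C) for live-cell protease, then CellTiter-Glo luminescence after 30 min at room temperature for ATP. HepG2 cells were exposed ~24 h to substances.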

[5] = biological target: Nuclear receptor subfamily 1 group I member 3 (Homo sapiens) (UniProt Q14994); experiment: Primary qHTS for agonist of constitutive androstane receptor (CAR) against the NCATS DSHEA and TCM libraries (AID 1794839); details: CAR agonist reporter cells, qHTS luminescence, CAR antagonist co-added at 0.75 µM; series mostly up to 40 µM;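 also: HepG2 cells expressing human CAR with a CYP2B6 reporter plus PK11195 antagonist; luciferase reporter luminescence read with ONE-Glo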
In short: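 qHTS, agonist mode: HepG2-CYP2B6-hCAR, 2,500 cells/well, 5 h attach; cpds + PK11195 0.75 µM final; 24 h, 37 °C, 5% CO2. Readouts: CellTiter-Fluor (405/540 nm), then ONE-Glo luminescence.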

[6] = HepG2 viability counterscreen (readout 1: protease activity) against the NCATS DSHEA and TCM libraries (AID 1794841); details: qHTS concentration series; series mostly up to 27.3 µM;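 also: cells exposed to compounds for about 24 h before the protease read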
In short: as §1

Measured: Potency

Metallo-beta-lactamase type 2 (Klebsiella pneumoniae), sequence (C7C422 whole entry, looked up): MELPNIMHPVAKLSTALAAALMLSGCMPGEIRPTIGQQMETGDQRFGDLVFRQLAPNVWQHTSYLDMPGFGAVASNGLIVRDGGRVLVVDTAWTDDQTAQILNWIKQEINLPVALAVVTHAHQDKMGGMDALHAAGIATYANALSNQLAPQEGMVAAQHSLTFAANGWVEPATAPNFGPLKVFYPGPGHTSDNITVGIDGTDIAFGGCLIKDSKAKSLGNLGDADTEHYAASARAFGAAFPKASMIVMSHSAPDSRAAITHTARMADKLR
Phospholipid hydroperoxide glutathione peroxidase GPX4 (Homo sapiens), sequence (P36969 whole entry, looked up): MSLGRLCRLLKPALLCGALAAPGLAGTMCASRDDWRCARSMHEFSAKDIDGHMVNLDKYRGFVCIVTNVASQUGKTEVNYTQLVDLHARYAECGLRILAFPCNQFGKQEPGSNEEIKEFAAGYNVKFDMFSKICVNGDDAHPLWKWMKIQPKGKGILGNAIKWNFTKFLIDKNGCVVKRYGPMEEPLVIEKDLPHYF
Glutathione peroxidase 1 (Homo sapiens), sequence (P07203 whole entry, looked up): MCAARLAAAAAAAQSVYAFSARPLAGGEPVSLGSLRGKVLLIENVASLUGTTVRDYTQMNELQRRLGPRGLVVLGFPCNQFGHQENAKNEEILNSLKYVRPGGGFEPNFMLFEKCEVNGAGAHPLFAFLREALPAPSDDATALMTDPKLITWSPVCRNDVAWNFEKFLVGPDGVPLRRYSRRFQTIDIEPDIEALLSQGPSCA
Nuclear receptor subfamily 1 group I member 3 (Homo sapiens), sequence (Q14994 whole entry, looked up): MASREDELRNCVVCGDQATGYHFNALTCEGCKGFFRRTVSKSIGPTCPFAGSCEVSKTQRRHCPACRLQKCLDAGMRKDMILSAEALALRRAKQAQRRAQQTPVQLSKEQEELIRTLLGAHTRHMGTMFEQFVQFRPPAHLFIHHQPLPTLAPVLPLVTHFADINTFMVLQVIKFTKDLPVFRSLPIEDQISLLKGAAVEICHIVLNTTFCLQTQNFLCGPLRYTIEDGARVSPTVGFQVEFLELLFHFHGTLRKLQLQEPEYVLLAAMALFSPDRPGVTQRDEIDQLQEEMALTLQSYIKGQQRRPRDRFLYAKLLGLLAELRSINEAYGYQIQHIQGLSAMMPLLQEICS

CC1=C(CC(=O)O)c2cc(F)ccc2/C1=C\c1ccc(S(C)(=O)=O)cc1
inactive: [1] | [2] | [3]

NC1[C@H]2CN(c3nc4c(cc3F)c(=O)c(C(=O)O)cn4-c3ccc(F)cc3F)C[C@@H]12 (some centres undefined)
inactive: [1] | [2] | [3]

CNCC(O)c1ccc(O)c(O)c1 (centres undefined)
inactive: [1] | [2] | [3]

Cc1c(O)cccc1C(=O)N[C@@H](CSc1ccccc1)[C@H](O)CN1C[C@H]2CCCC[C@H]2C[C@H]1C(=O)NC(C)(C)C
inactive: [1] | [2] | [3]

CC12CCC(CC1)C(C)(C)O2
inactive: [4] | [2] | [3]

CSc1ccc2c(c1)C(N1CCN(C)CC1)Cc1ccccc1S2 (centres undefined)
inactive: [1] | [2] | [3]

CC(=O)c1ccc2c(c1)N(CCCN(C)C)c1ccccc1S2
inactive: [1] | [2] | [3]

COC(=O)C1=C(C)NC(C)=C(C(=O)OC)C1c1ccccc1[N+](=O)[O-]
inactive: [1] | [2] | [3]

CCN(CC)C(C)CN1c2ccccc2Sc2ccccc21 (centres undefined)
inactive: [1] | [2] | [3]

O=C(O)c1ccccc1O
inactive: [5] | [4] | [6]

C[C@H]1O[C@@H](n2cc(F)c(=O)[nH]c2=O)[C@H](O)[C@@H]1O
inactive: [1] | [2] | [3]

CC(CN1c2ccccc2Sc2ccccc21)N(C)C (centres undefined)
inactive: [1] | [2] | [3]

O=C1O[C@H]([C@@H](O)CO)C(O)=C1O
inactive: [5] | [4] | [6] | [2] | [3]

Nc1ncnc2c1ncn2[C@@H]1O[C@H](CO)[C@@H](O)[C@H]1O
inactive: [1] | [2] | [3]
